Compound activity deposited in PubChem BioAssay by National Center for Advancing Translational Sciences (NCATS).
Only some compounds are listed: those with a hit (about 7.5% of all), similar ones and a draw of the others.
FBPA Giardia inh: inhibitors of Giardia lamblia fructose-1,6-bisphosphate aldolase; purified Giardia FBPA; Potency, µM (series often up to 59.6 µM), without a hit: at the highest dose activity, negative = inhibition, most hits filed as inhibitors; actives 0.71% (n = 290,000); also: potency is read from the fitted curve at half-maximal effect; nearly all actives have a fitted effect of over 55% in size
Target sequence (A8B2U2 whole entry, looked up): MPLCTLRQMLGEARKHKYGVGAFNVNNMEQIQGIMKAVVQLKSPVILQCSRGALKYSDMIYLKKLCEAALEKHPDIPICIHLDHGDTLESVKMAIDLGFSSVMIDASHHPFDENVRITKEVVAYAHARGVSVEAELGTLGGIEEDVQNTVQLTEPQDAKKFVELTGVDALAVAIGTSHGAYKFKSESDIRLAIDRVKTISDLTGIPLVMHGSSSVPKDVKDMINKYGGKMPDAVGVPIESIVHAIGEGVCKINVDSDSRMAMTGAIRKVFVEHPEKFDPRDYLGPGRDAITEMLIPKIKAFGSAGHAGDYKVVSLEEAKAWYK
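40 nM FBPA preincubated 10 min at RT with compound (up to 57.5 uM final), then substrate plus GAPDH/TPI/NAD/arsenate coupling and diaphorase/resazurin added. Fluorescence read after 20 min at RT, 525/598 nm.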
Vaccinia mCherry: vaccinia inhibition (mCherry reporter). Vaccinia virus mCherry reporter infection, fluorescence. Potency, µM (series often up to 36.5 µM), for the others: at the top dose activity change, negative = inhibition, usual class: inhibitors. actives 0.63% (n = 310,000); calls by dose curve; tested in A549 cells; also: potency is read from the fitted curve at half-maximal effect; nearly all actives have a fitted effect of over 35% in size
Vaccinia Venus: inhibitors of vaccinia virus (Venus reporter); Vaccinia virus Venus reporter expression, fluorescence; Potency, µM (top dose mostly 36.5 µM), for the others: at the highest dose activity change, negative = inhibition, actives largely listed as inhibitors; actives 0.46% (n = 330,000); AID 720580; calls by dose curve; tested in A549 cells; also: potency is read from the fitted curve at half-maximal effect; nearly all actives have a fitted effect of over 30% in size
FMDV antiviral: foot and mouth disease virus antiviral activity; AID 1159524; Potency, µM (doses to about 57.9 µM), for the others: top-dose activity change, negative = inhibition, most hits filed as inhibitors; FMDV antiviral cell-based qHTS; actives 1.2% (n = 410,000); calls by dose curve; tested in HEK293T cells; also: read-out not given here; potency is read from the fitted curve at half-maximal effect; nearly all actives have a fitted effect of over 45% in size
HCMV inh: inhibitors of human cytomegalovirus; HFF cells, HCMV-luciferase reporter, 72 h; active compounds read low; activity change, negative = inhibition, % at 57.5 µM; actives 4.5% (n = 410,000); in the data active = activity change below about -60%; inconclusive = no clear call, values can overlap the other calls; inactive = above about -39%
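Two compound doses tested in HFFs infected with HCMV-luciferase, MOI 1 PFU/cell, 72 h at 37C. Lysate luminescence read with OneGlo; data normalized against buffer-only and 10uM Salinomycin inhibitor controls.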
HCV inh: HCV inhibition | Huh7.5.1 HCVcc-Cre infection, luciferase reporter, 44 h | Potency, µM (titrated, usually from 41.8 µM), without a hit: top-dose activity change, negative = inhibition, most hits filed as inhibitors | actives 3.4% (n = 340,000); also: potency is read from the fitted curve at half-maximal effect
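Cells (1,000/well) were plated 4 h before compound, then infected with HCVcc-Cre virus (~0.5 moi). After 44 h further culture, infection was read as luciferase luminescence following a 15 min substrate incubation at room temperature.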
Starred values were filed as active, the others as inactive; i = inactive; ? = inconclusive; . = not tested or not shown; + = active, no number; [ ] = remark or other dose. Unless noted, calls follow the shape of the dose curve; as a rule, active = well fitted curve in the direction sought with a large enough effect; inconclusive = small, poorly fitted or top-dose-only effect, or another doubt; inactive = no such curve, though single readings can be large; an effect the other way counts as inactive or inconclusive. % is scaled to controls: 0 for no effect and ±100 for the full control effect.

SMILES	FBPA Giardia inh	Vaccinia mCherry	Vaccinia Venus	FMDV antiviral	HCMV inh	HCV inh
CCc1cccc(-n2c(=O)c3cccnc3n2CC(=O)NCc2ccccc2Cl)c1	.	-11.4%[7.34 µM]	-11.5%[7.34 µM]	6.1%	3.8	.
O=c1/c(=C/c2ccccn2)sc2nc3ccccc3n12	-9.6%	-9.2%	3.9%	10µM*	69.2	-0.1%
CCC(=O)Nc1cc(-c2nn(C)c(=O)c3ccccc23)ccc1N1CCOCC1	1.2%	i	-1.9%	13.2%	67.6	?
COc1ccnc(Oc2ccccc2)c1C(=O)N/C=N/OCc1ccccc1	-0.4%	-13.7%	-11.5%	-17.3%	-17.3	-4.0%
CN(c1ccccc1)S(=O)(=O)c1ccc(Cl)c(C(=O)NC2=NCCS2)c1	-4.2%	13.0%	-18.1%	-21.2%	-101.3*	?
CCOc1ccc(-c2nc(CSCC(=O)NC3CCN(Cc4ccccc4)CC3)c(C)o2)cc1	.	?	?	?	-94.2*	.
CCC(C)(C)NC(=O)C(c1ccc(F)cc1)N(Cc1ccc(OC)cc1)C(=O)c1cnccn1 (stereo not drawn)	-3.2%	-12.0%	0.0%	63.9%	-66.1*	4.2%
c1ccc(N2CCCC3(CCNCC3)C2)nc1	-8.3%	.	.	-14.9%	.	.
CCSC1=C(C#N)C(c2ccc(Cl)cc2)C2=C(CCCC2=O)N1 (stereo not drawn)	-12.0%	.	.	-21.1%	-9.9	25.1µM*
O=C(Cn1c(=O)cnc2ccccc21)NNC(=O)c1ccccc1Cl	.	.	.	-2.5%	80.2	13.5%
Cc1c2cnn(-c3ccccc3)c(=O)c2c(C)n1CCCC(=O)Nc1cc(F)ccc1F	.	-11.8%	-9.2%	-15.3%	-12.0	.
NS(=O)(=O)c1ccc(NC(=O)Nc2ccc3c(c2)OCO3)cc1	-7.4%	-8.6%	-14.4%	62.0%	40.2	-13.4%
Oc1c(C(Nc2ccccn2)c2ccccc2F)ccc2cccnc12 (stereo not drawn)	.	-5.5%[7.34 µM]	-2.3%[7.34 µM]	7.0%	-95.4*	.
COc1cc2c(cc1O)C[C@H]1NCCc3cc4c(c-2c31)OCO4	?	-14.3%	?	0.0%	-84.0*	10.9%[8.37 µM]
CN1OC[C@@H]2CN(S(=O)(=O)c3cccc(C(F)(F)F)c3)[C@H](c3ccc(-c4cccnc4)cc3)C[C@@H]21	.	-9.3%	-29.8%	-27.0%	-26.2	.
OC(CNCCC(c1ccccc1)c1ccccc1)COc1ccccc1 (stereo not drawn)	3.4%	?	?	-2.0%	?	12.6µM*
CN(c1ccc(C(=O)Nc2cccc(O)c2)cc1)S(=O)(=O)c1ccccc1	2.8%	-13.1%	-22.7%	-23.3%	1.0	?
O=C(NCC1(N2CCOCC2)CCCC1)c1cnn(-c2nccc(-c3cccs3)n2)c1C1CC1	.	-10.9%	10.4%	-3.6%	.	.
CCOC(=O)c1cccn1C1C(=O)N(Cc2ccc(C(F)(F)F)cc2)c2ccccc21 (stereo not drawn)	.	.	.	.	-5.3	.
Cc1ccc([C@H]2C[C@@H](O)[C@H](n3cc(COC(=O)c4ccccc4)nn3)CN2C(=O)c2cccs2)cc1	.	i	-20.8%	-18.6%	-24.5	.
CN(C)c1cccc(CNc2nccc3[nH]c(-c4ccc(F)c(F)c4)nc23)c1	.	.	.	.	0.2	.
O=C(Oc1c(CN2CCOCC2)cc(Cl)c2cccnc12)c1ccccc1	?	?	?	-29.0%	-96.5*	?
C[C@@H]1O[C@@H](O[C@@H]2C=C3CC[C@@H]4C(CC[C@]5(C)[C@@H](c6ccc(=O)oc6)CC[C@]45O)[C@@]3(C)CC2)[C@H](O)[C@H](O)[C@H]1O (stereo partly drawn)	.	31.6µM*	?	?	-96.9*	0.562µM*
CCOCCCNC(=O)c1ccc(N(C)S(=O)(=O)c2ccc(OC)cc2)cc1	-0.6%	.	.	1.3%	-103.3*	-3.6%
N#CCC(=O)N/N=C/c1ccc(Sc2nc3ccccc3s2)o1	-23.1%	.	.	10.0%	-99.1*	9.6%
SMILES	FBPA Giardia inh	Vaccinia mCherry	Vaccinia Venus	FMDV antiviral	HCMV inh	HCV inh
Cc1ccc(C)c(N2CCN(C(=O)CC3Sc4ccccc4NC3=O)CC2)c1 (stereo not drawn)	0.8%	.	?	?	-25.8	10µM*
CC(C)(C)NC(=O)C(c1c[nH]c2ccccc12)N(C(=O)Cn1nnc(-c2ccc(F)cc2)n1)c1cccc(O)c1 (stereo not drawn)	0.0%	?	?	?	-20.3	10µM*
NC(=O)NCCCC(=O)NCC(c1ccccc1Cl)c1c[nH]c2ccccc12 (stereo not drawn)	-7.1%	.	.	-5.9%	41.6	-8.1%
COc1ccc(-c2csc3ncnc(NCCCO)c23)cc1	-4.1%	i	-9.5%	?	-68.0*	?
Fc1ccc(CSc2ncnc3ccccc23)cc1	-9.0%	-18.5%	-11.9%	3.1%	-67.5*	2.8%
O=C(NCc1ccccc1)C1=C[C@@H](C2CC2)C[C@@H](OCc2ccc(CO)cc2)O1	-2.5%	?	-14.4%	0.7%	-6.1	12.3%
O=C(NCc1ccc(F)cc1)c1ccc2c(Cl)c3c(nc2c1)CCCC3	.	-12.0%[7.34 µM]	-9.2%[7.34 µM]	-19.1%	-72.9*	.
CC(=O)O[C@H]1C[C@H]2CC[C@@H]3[C@H]4C[C@@H]([N+]5(C)CCCCC5)[C@@H](OC(C)=O)[C@]4(C)CC[C@@H]3[C@@]2(C)C[C@@H]1[N+]1(C)CCCCC1	4.9%	.	.	-7.0%	.	.
COc1ccc(-c2noc(N3CCC(C(=O)N4CCN(c5ccccc5F)CC4)CC3)n2)cc1	.	-29.4%	-23.1%	11.2µM*	-3.7	.
O=S(=O)(c1ccc(OC(F)(F)F)cc1)N1CCC(c2nnnn2-c2ccc(F)cc2)CC1	.	6.8%	-5.4%	-13.7%	-73.1*	.
CCCc1cc(NC(=O)CCl)n(-c2ccccc2)n1	1.1%	?	-19.7%	?	?	22.4µM*
C[C@H]1CN([C@@H](C)CO)C(=O)c2cccc(NC(=O)c3nc4ccccc4s3)c2O[C@H]1CN(C)C(=O)Nc1ccc(F)cc1	.	?	?	-24.9%	-4.0	?
CCOC(=O)C1(CCCc2ccccc2)CCN(C(=O)C2=C(C)OCCO2)CC1	-0.4%	-10.9%	-17.8%	-23.6%	-68.8*	?
CCC1CCCCN1S(=O)(=O)c1ccc(C(=O)Nc2nnc(-c3cccs3)o2)cc1 (stereo not drawn)	?	?	?	-16.9%	.	?
CC1=C(C(=O)Nc2ccccc2)C(c2ccccc2Cl)n2ncc(C(=O)Nc3cccc(C)c3)c2N1 (stereo not drawn)	.	-2.9%	-17.8%	-15.8%	?	.
N=c1c2c(n(Cc3ccc(Cl)cc3)c3c1CCC3)CCC2	2.1%	-24.6%	?	?	-102.1*	?
CCOc1ccc(N2CC(NC(=O)/C=C\c3ccc4c(c3)OCO4)CC2=O)cc1 (stereo not drawn)	.	-10.0%	-10.6%	-8.3%	17.7	.
